Source: PubChem
Sampled rows, rich in hits. Any-hit rate of the full collection: about 19%.
DT40 TDP1 no CPT: qHTS for Inhibitors of human tyrosyl-DNA phosphodiesterase 1 (TDP1): qHTS in cells in absence of CPT | DT40 Tdp1-/- hTDP1 cells, no CPT, ATP luminescence, 48 h | Potency, µM (top dose mostly 46.2 µM), for inactives: at the top dose activity change, negative = growth inhibition, hits mostly inhibitors | AID 686978, 2013 | actives 15% (n = 420,000); note: potency is the fitted concentration of half-maximal effect; % is set by controls: 0 for no effect and ±100 for the full control effect; nearly all actives have a fitted effect of over 55% in size
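Seeded 400 DT40-hTDP1 cells/well (vehicle DMSO, no 20 nM CPT); pinned compounds; ≥48 hr at 37 °C; CellTiter-Glo luminescence as viability measure.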
SW480 rereplic: induces DNA re-replication in SW480 colon adenocarcinoma cells | AID 624297 | actives 1.8% (n = 340,000) | SW480 DNA re-replication, Hoechst DNA content imaging, 48 h | Potency, µM (highest dose often 46.1 µM), for the others: top-dose re-replication activation, hits mostly activators; note: potency is the fitted concentration of half-maximal effect; % of control where 0% means no effect; nearly all actives have a fitted effect of over 55% in size
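Image-based DNA-content assay: after two days of treatment, nuclei were labelled with the DNA dye Hoechst and imaged, and hits were compounds raising the count of nuclei showing high fluorescence intensity.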
TDP1 cell CPT: DT40-hTDP1 cell growth loss with CPT | chicken DT40 Tdp1-/-;hTDP1 cells + 20 nM CPT, ATP luminescence, 48 h | Potency, µM (top dose mostly 46.2 µM), for inactives: at the highest dose activity change, negative = growth inhibition, hits mostly inhibitors | actives 12% (n = 420,000) | AID 686979; note: potency is the fitted concentration of half-maximal effect; % is set by controls: 0 for no effect and ±100 for the full control effect; nearly all actives have a fitted effect of over 55% in size
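Cell growth measured by CellTiter-Glo luminescence after a minimum 48 h, 37 C compound exposure with 20 nM CPT in Tdp1-knockout DT40 cells stably expressing hTDP1, seeded 400/well; qHTS titration format.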
IL-1B inflam inh: inflammasome signaling inhibition, IL-1 beta readout; THP-1 LPS/ATP IL-1B secretion, AlphaLISA, 16 h; hits give low values; activity change, % at 57.5 µM; actives 4.7% (n = 360,000); AID 743279; in the data active = activity change below about -50%; inconclusive = mostly about -30% to -49%; note: % is set by controls: 0 for no effect and ±100 for the full control effect
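THP-1 cells pretreated 1 hr with compounds (up to 57.5 uM final), then stimulated with LPS (250 ng/mL final) plus ATP (1.25 mM final); secreted IL-1B measured by AlphaLISA after 16 hr, decreased signal indicating inhibition.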
MCF10A rerep: inducers of DNA re-replication in MCF 10A breast cells. MCF 10A DNA re-replication, Hoechst nuclear intensity, 48 h. Potency, µM (doses to about 46.1 µM), without a hit: top-dose activity, positive = re-replication, usual class: activators. actives 2.9% (n = 350,000); note: potency is the fitted concentration of half-maximal effect; % of control where 0% means no effect; nearly all actives have a fitted effect of over 50% in size
Chronic BCR inh: inhibitors of chronic active B-cell receptor signaling. ABC-DLBCL IkBa-CBG/CBR reporter, luminescence ratio, 4 h. Potency, µM (doses to about 46.1 µM), without a hit: top-dose activity change, negative = inhibition, actives largely listed as inhibitors. actives 0.05% (n = 340,000). AID 493014; active = well fitted inhibition curve with a large enough effect in the signal ratio, with a control signal flat, not every such curve was filed as active; inconclusive = small, poorly fitted or top-dose-only effect, or effect the other way, or a change in a side signal; the % refers to the signal ratio;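 note: potency is the fitted concentration of half-maximal effect; plate controls were basal doxycycline-induced cells for no effect and cells given 10 µM MG132 for full effect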
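TMD8 human ABC-DLBCL cells with doxycycline-inducible IκBα–green luciferase fusion and unfused red luciferase, in 0.5% FBS medium; compounds up to 46 uM, 4 h at 37C. Green/red luminescence ratio, filter-overlap corrected, fitted to concentration-response curves.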
Active calls of the source: *; i = inactive; ? = inconclusive; / = no result shown; ! = not active in a repeat; [ ] = dose if it differs, or a comment. Unless noted, calls come from the whole dose curve; as a rule, active = well fitted curve in the direction sought with a large enough effect; inconclusive = small, poorly fitted or top-dose-only effect, or another doubt; inactive = no such curve, though single readings can be large; an effect the other way counts as inactive or inconclusive.

SMILES	DT40 TDP1 no CPT	SW480 rereplic	TDP1 cell CPT	IL-1B inflam inh	MCF10A rerep	Chronic BCR inh
COc1ccc(CN2CC(C(=O)N3CC(C)CC(C)C3)CC2=O)cc1 (centres undefined)	17.1%	8.8%	-2.0%	14.9	-3.5%	-1.5%
CC1(C)Cc2nc3oc4c(N(CCO)Cc5ccccc5)ncnc4c3cc2CO1	20.6µM*	-7.9%	20.6µM*	-19.2	18.9%	-0.8%
CN(C(=O)COC(=O)/C=C/c1ccc(Cl)c(Cl)c1)c1c(N)n(Cc2ccccc2)c(=O)[nH]c1=O	16.4µM*	4.6%	9.2µM*	-11.7	?	-7.9%
Cc1onc(-c2ccccc2)c1C(=O)NC1C(=O)N2C(C(=O)O)C(C)(C)S[C@@H]12 (some centres undefined)	-2.1%	/	8.9%	/	/	/
COc1ccc([C@]23Cc4ccccc4C(O2)c2c(cc(-c4ccccc4)oc2=O)O3)cc1	/	/	/	/	/	22.4%[9.22 µM]
O=C(NNc1nc2cc3c(cc2s1)OCCO3)c1ccc(F)cc1	?	-27.9%	?	-6.8	0.259µM*	-3.7%
COc1ccccc1N1CCN(CC(=O)c2c[nH]c3ccccc23)CC1	10.3µM*	-11.4%	?	20.0	-6.0%	-22.8%
Cc1cccc(CNC(=O)c2cccc(NC(=O)N3CCSc4ncccc43)c2)c1	?	/	14.6µM*	/	/	/
CCOC(=O)C1CCCN(S(=O)(=O)c2cc3c4c(c2)CCC(=O)N4CCC3)C1 (centres undefined)	20.6µM*	-3.5%	23.1µM*	29.7	2.1%	0.5%
COc1ccc(C(=O)Oc2ccc(N(C)S(=O)(=O)c3ccccc3)cc2)cc1[N+](=O)[O-]	-18.3%	-13.4%	-18.4%	4.3	-24.6%	-15.5%
COCCN1CC(C(=O)N2CCC(Oc3ccccc3OC)CC2)CCC1=O (centres undefined)	-9.6%	-3.2%	9.8%	6.9	-0.4%	-4.3%
Clc1ccc2nc(C3CCN(Cc4nnnn4C4CCCCC4)CC3)[nH]c2c1	?	17.2%	?	-0.6	24.9%	?
COc1ccc(NC(=O)C(CC(C)C)NC(=O)C2CCCCC2)c(OC)c1 (centres undefined)	?	6.1%	?	?	3.1%	1.0%
Cc1ccc(-n2c(Cc3ccccc3)n[nH]c2=S)c(C)c1	-13.8%	1.1%	18.2%	-66.5*	16.6%	?
Cc1ccc2c(=O)cc(C(=O)Nc3sc4c(c3C(=O)NCc3cccnc3)CCCC4)oc2c1C	?	/	-4.2%	/	/	/
O=C(Nc1ccccc1)N(Cc1ccccc1)CC(O)C(F)(F)F (centres undefined)	13.4%	-2.7%	14.4%	-3.0	?	-5.0%
c1ccc(Cn2nnnc2CN2CCN(Cc3ccc4c(c3)OCO4)CC2)cc1	?	7.3%	20.6µM*	-13.3	?	0.3%
CN(C(=O)COC(=O)/C=C/c1ccc2ccccc2n1)c1c(N)n(Cc2ccccc2)c(=O)[nH]c1=O	?	15.5%	?	-55.5*	?	?
COc1ccc(-c2cc(CCCC(=O)NCCc3ccccc3)no2)cc1	?	-10.3%	?	7.9	14.6%	19.1%
Cc1ccc(C(=O)c2cn(Cc3cccc(C)c3)c3nc(C)ccc3c2=O)cc1	20.6µM*	/	?	/	/	/
CCOc1ccc(CC(=O)NCCc2sc3nc(-c4ccc(F)cc4)nn3c2C)cc1	?	/	?	/	/	14.3%
COc1ccc2sc(N(Cc3cccnc3)C(=O)C3COc4ccccc4O3)nc2c1 (centres undefined)	?	/	?	/	/	-14.2%
O=C(Nc1nnc([C@H]2C[C@H](O)[C@@H](CO)O2)s1)c1ccccc1F	-6.2%	/	3.3%	25.4	/	/
CC(C)NC(=O)C1CCN(C(=O)c2cc3sccc3n2Cc2ccc(F)cc2)CC1	7.31µM*	3.3%	6.51µM*	-81.3*	-8.6%	1.4%
COC(=O)[C@@H]1CCCN1Cc1ccc2c(c1)CN(Cc1cccn1-c1ncccn1)CCO2	-26.1%	/	?	/	/	/
SMILES	DT40 TDP1 no CPT	SW480 rereplic	TDP1 cell CPT	IL-1B inflam inh	MCF10A rerep	Chronic BCR inh
CN1CCc2c1nc1ccccc1c2N (tested in a mixture with another compound)	-0.4%	-4.3%	12.1%	-24.2	6.3%	3.0%
Cc1ccc(N(C)S(=O)(=O)c2ccc(-c3cnc(C4CC4)o3)cc2)cc1	0.0184µM*	?	0.0291µM*	56.3	?	?
CCOC1=C2[C@@H](CN(S(=O)(=O)c3ccc(C)cc3)[C@H]2c2cccc3ccccc23)[C@H]2C(=O)N(C3CCCCC3)C(=O)[C@H]2C1	10.3µM*	/	13µM*	18.5	/	/
CCc1c(-c2n[nH]c(=S)n2Cc2ccccc2)csc1C	4.61µM*	-0.6%	5.8µM*	8.9	?	-0.2%
O=C(Nc1c2c(nn1-c1ccc(Cl)cc1)CS(=O)(=O)C2)c1cccc(Cl)c1	20.6µM*	/	16.4µM*	/	/	?
Clc1ccc(OCCCn2ccnc2)c(Br)c1	?	-2.7%	?	0.0	14.4%	?
CCOc1ccc(NC(=S)N(CCCN2CCOCC2)Cc2cn(C)c3ccccc23)cc1	14.6µM*	?	?	-11.4	?	?
CC(=O)Nc1cc(-c2ccccc2N(C)C)cn2c(-c3cccc(C(F)(F)F)c3)cnc12	?	/	?	-20.7	/	/
Cc1ccc(OCCn2c(-c3ccc(Cl)cc3)nc3ccccc3c2=O)c(C)c1	4.7%	/	-19.4%	/	/	/
CCC(C)NS(=O)(=O)c1ccc(NC(=O)C(Sc2ccccc2)c2ccccc2)cc1 (centres undefined)	?	?	?	-54.4*	?	?
C[C@@H](c1ccccc1)N1C[C@@H](COCc2ccccc2)Oc2cc(N3CCC[C@@H]3CO)ccc2S1(=O)=O	?	/	?	0.0	/	/
Cn1nnnc1SCCNCc1ccccc1OCc1ccc(Cl)cc1Cl	9.2µM*	/	18.4µM*	/	/	/
C/C(=N\NC(=O)COc1ccccc1[N+](=O)[O-])c1cccc(NC(=O)c2ccncc2)c1	8.2µM*	-1.9%	?	i	?	?
CN(C)CCNC(=O)Cn1c(=O)c2cccn2c2ccc(F)cc21	16.4µM*!	3.2%	23.1µM*!	?	?	6.7%
Cc1ccc2nc(NC(=O)C3CCN(S(=O)(=O)c4cccs4)CC3)sc2c1	16.4µM*	9.2%	23.1µM*	-76.3*	2.5%	12.2%
CC1=NN(c2ccccc2)C(=O)/C1=C/c1c(O)n(-c2ccc(F)cc2)[nH]c1=O	-21.4%	?	-10.5%	-29.4	-10.5%	?
CCCS(=O)(=O)N1CCCC(C(=O)NCCc2cccc(C)c2)C1 (centres undefined)	-2.3%	-5.2%	-8.2%	-13.5	1.4%	2.0%
Cc1cccn2c(=O)c3cc(C(=O)NCCCn4ccnc4)n(C)c3nc12	?	?	-13.2%	?	?	-2.5%
Oc1ccc(/C=N/Nc2cc(N3CCOCC3)nc(N3CCOCC3)n2)cc1O	20.6µM*	13.7%	?	25.2	21.4%	?
